# Laboratory results: PubChem BioAssay
# Active and inactive are the calls of the source.
# Tests used:
# [1] = compound effects on lung adenocarcinoma cell viability – A549, calcein-AM fluorescence, 48 h, basal, profiling panel (AID 1162); conditions: higher = more signal
# [2] = compound effects on differentiated 3T3-L1 adipocyte viability – cell-based, 3T3-L1 adipocytes, calcein-AM fluorescence, 48 h, basal, profiling panel (AID 1163); conditions: 3T3-L1 adipocytes viability, higher = more signal
# [3] = compound effects on hepatocellular carcinoma cell viability – HepG2, calcein-AM fluorescence, 48 h, basal, profiling panel (AID 1164); conditions: higher = more signal
# [4] = compound effects on multiple myeloma cell viability – MM1S, calcein-AM fluorescence, 48 h, basal, profiling panel (AID 1165); conditions: higher = more signal
# [5] = calcein-AM signal in unstimulated myeloma cells – cell-based, calcein-AM fluorescence, 48 h, PK04 Diversity Set, profiling panel (AID 1166); conditions: RPMI8226 myeloma viability, higher = more signal;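 further: cells grown under basal conditions without added stimulus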
# [6] = JC-1 mitochondrial signal, unstimulated HepG2 cells – cell-based, JC-1 fluorescence, 24 h, 100 nL compound, profiling panel (AID 1167); conditions: HepG2 mitochondrial potential, higher = more signal
# [7] = JC-1 mitochondrial signal, unstimulated adipocytes – cell-based, JC-1 fluorescence, 3T3-L1 adipocytes, 24 h, 100 nL compound, profiling panel (AID 1168); conditions: JC-1 mitochondrial fluorescence, higher = more signal, called active from +8 up or from −8 down
# [8] = JC-1 mitochondrial signal, unstimulated myeloma cells – cell-based, JC-1 fluorescence, RPMI8226, 24 h, 100 nL compound, profiling panel (AID 1169); conditions: JC-1 mitochondrial potential fluorescence, higher = more signal
# [9] = JC-1 mitochondrial signal, unstimulated MM1S myeloma – cell-based, JC-1 fluorescence, 24 h, 100 nL compound, profiling panel (AID 1170); conditions: MM1S mitochondrial potential, higher = more signal
# [10] = resazurin metabolic signal in A549 cells – cell-based, resazurin fluorescence, 24 h, PK04 Diversity Set, profiling panel (AID 1171); conditions: A549 viability, higher = more signal, called active from +8 up or from −8 down
# Further: test concentration not given here.
compound,measurement,setting,value
Cc1ccccc1C(O)C1C=CC2C(=O)N(C)C(=O)C2N1Nc1ccccc1 (stereo not given),z-score,[1],0.262
same,z-score,[2],-1.23
same,z-score,[3],-0.284
same,z-score,[4],-0.143
same,z-score,[5],-0.272
same,z-score,[6],-1.96
same,z-score,[7],-1.19 (inactive)
same,z-score,[8],-0.317
same,z-score,[9],-0.00815
same,z-score,[10],-0.621 (inactive)
CCN(CC)c1ccc(N2CC=CC34O[C@@H]5C=CCCOC(=O)C5[C@H]3C(=O)N(CCCCCO)[C@@H]4C2=O)cc1 (stereo not given in full),z-score,[1],1.69
same,z-score,[2],0.132
same,z-score,[3],1.08
same,z-score,[4],1.39
same,z-score,[5],-0.0513
same,z-score,[6],1.65
same,z-score,[7],1.27 (inactive)
same,z-score,[8],0.589
same,z-score,[9],0.84
same,z-score,[10],1.62 (inactive)
COCCOC(=O)N1C(=O)[C@@]2(c3cc(C#CC4=CCCCC4)ccc31)[C@H](C(=O)NC[C@H](O)c1ccccc1)[C@H]1C(=O)O[C@H](c3ccccc3)[C@H](c3ccccc3)N1[C@@H]2c1ccc(O)cc1,z-score,[1],-0.144
same,z-score,[2],1.3
same,z-score,[3],-0.34
same,z-score,[4],-2.81
same,z-score,[5],-3.45
same,z-score,[6],-2.71
same,z-score,[7],1.35 (inactive)
same,z-score,[8],-0.657
same,z-score,[9],0.0116
same,z-score,[10],-1.09 (inactive)
CC(C)CNC(=O)[C@@H]1c2ccccc2C(=O)N(Cc2cc(C(F)(F)F)cc(C(F)(F)F)c2)[C@H]1c1ccc(CO)cc1,z-score,[1],0.099
same,z-score,[2],0.628
same,z-score,[3],-0.155
same,z-score,[4],0.37
same,z-score,[5],-0.754
same,z-score,[6],0.363
same,z-score,[7],-0.861 (inactive)
same,z-score,[8],0.428
same,z-score,[9],1.25
same,z-score,[10],-0.0372 (inactive)
C=C(COC)/C(=C/C[C@H](OC(=O)c1ccncc1)c1cccc(OCCO)c1)c1cc(C(=O)OC)ccc1OC,z-score,[1],0.404
same,z-score,[2],0.987
same,z-score,[3],-0.0353
same,z-score,[4],-1.15
same,z-score,[5],-0.686
same,z-score,[6],1.51
same,z-score,[7],0.246 (inactive)
same,z-score,[8],-0.351
same,z-score,[9],0.0566
same,z-score,[10],1.14 (inactive)
CC(C)C[C@@H]1NC(=O)[C@H]2C[C@@H](C(=O)NCCCCCNC(=O)CS)[C@@H](c3cccc(OCCO)c3)N2C1=O,z-score,[1],0.546
same,z-score,[2],-0.206
same,z-score,[3],-0.158
same,z-score,[4],-1.11
same,z-score,[5],-0.768
same,z-score,[6],-0.0747
same,z-score,[7],-0.362 (inactive)
same,z-score,[8],0.565
same,z-score,[9],0.975
same,z-score,[10],0.276 (inactive)
N[C@@H](Cc1ccccc1)Cn1cc(-c2ccccc2)nn1,z-score,[1],-0.192
same,z-score,[2],-0.711
same,z-score,[3],-0.0622
same,z-score,[4],-1.57
same,z-score,[5],-0.0672
same,z-score,[6],1.18
same,z-score,[7],0.399 (inactive)
same,z-score,[8],-0.515
same,z-score,[9],0.137
same,z-score,[10],0.837 (inactive)
[N-]=[N+]=Nc1ccccc1[C@@H]1OC(c2ccc(OCCCO)cc2)=N[C@]1(CCS(=O)(=O)c1ccccc1)C(=O)N1CCOCC1,z-score,[1],1.53
same,z-score,[2],0.293
same,z-score,[3],1.33
same,z-score,[4],0.0503
same,z-score,[5],-0.908
same,z-score,[6],0.431
same,z-score,[7],0.406 (inactive)
same,z-score,[8],-0.746
same,z-score,[9],-0.799
same,z-score,[10],-0.549 (inactive)
CCOC(=O)C[C@H]1[C@H](OC(=O)Cc2ccc3c(c2)OCO3)[C@@H](NC(=O)C2CCCCC2)c2cc(OCCCO)ccc2N1C(=O)Cc1ccc(OC)cc1,z-score,[1],0.746
same,z-score,[2],0.433
same,z-score,[3],1.08
same,z-score,[4],0.747
same,z-score,[5],0.664
same,z-score,[6],2.39
same,z-score,[7],0.0143 (inactive)
same,z-score,[8],-0.0561
same,z-score,[9],-0.784
same,z-score,[10],-0.247 (inactive)
COCCOC(=O)N1C(=O)[C@@]2(c3cc(C#CCNC(N)=O)ccc31)[C@H](c1ccccc1OCCO)N1[C@H](c3ccccc3)[C@H](c3ccccc3)OC(=O)[C@H]1[C@@H]2C(N)=O,z-score,[1],-0.0052
same,z-score,[2],-0.131
same,z-score,[3],-0.617
same,z-score,[4],-0.456
same,z-score,[5],0.0352
same,z-score,[6],-1.83
same,z-score,[7],0.369 (inactive)
same,z-score,[8],-0.115
same,z-score,[9],-1.08
same,z-score,[10],0.0565 (inactive)
COc1ccccc1CN1C(=O)c2ccccc2[C@@H](C(=O)NCCN2CCOCC2)[C@@H]1c1ccc(CO)cc1,z-score,[1],0.61
same,z-score,[2],0.0251
same,z-score,[3],0.556
same,z-score,[4],-0.231
same,z-score,[5],-0.55
same,z-score,[6],2.15
same,z-score,[7],0.364 (inactive)
same,z-score,[8],0.711
same,z-score,[9],-0.691
same,z-score,[10],1.33 (inactive)
COC(=O)C[C@H]1O[C@]2(C(=O)N(Cc3ccccc3)c3ccc(NC(C)=O)cc32)[C@@H](C)[C@@H]1[Si](C)(C)c1ccc(OC)cc1,z-score,[1],-0.472
same,z-score,[2],1.73
same,z-score,[3],0.425
same,z-score,[4],0.0926
same,z-score,[5],-2.57
same,z-score,[6],0.0504
same,z-score,[7],1.73 (inactive)
same,z-score,[8],-0.0063
same,z-score,[9],0.402
same,z-score,[10],-1.62 (inactive)
NC(=O)NCC#Cc1ccc2c(c1)[C@]1(C(=O)N2)[C@H](C(=O)N2CCCCCCC2)[C@H]2C(=O)O[C@H](c3ccccc3)[C@H](c3ccccc3)N2[C@@H]1c1ccc(OCCO)cc1,z-score,[1],-0.0962
same,z-score,[2],-0.15
same,z-score,[3],-1.09
same,z-score,[4],-0.682
same,z-score,[5],-0.365
same,z-score,[6],-1.79
same,z-score,[7],-2.9 (inactive)
same,z-score,[8],-0.165
same,z-score,[9],-0.781
same,z-score,[10],-0.316 (inactive)
CC(C)NC(=O)[C@@]1(Cc2ccccc2I)c2ccccc2C(=O)N(Cc2ccccc2)[C@H]1c1ccc(CO)cc1,z-score,[1],-0.547
same,z-score,[2],-0.405
same,z-score,[3],-0.513
same,z-score,[4],0.525
same,z-score,[5],-0.651
same,z-score,[6],0.798
same,z-score,[7],-1.19 (inactive)
same,z-score,[8],-0.638
same,z-score,[9],-0.715
same,z-score,[10],1.29 (inactive)
COCCOC(=O)N1C(=O)[C@@]2(c3cc(C#CC4=CCCCC4)ccc31)[C@H](C(=O)N1CCc3cc(OC)c(OC)cc3C1)[C@H]1C(=O)O[C@H](c3ccccc3)[C@H](c3ccccc3)N1[C@@H]2c1ccccc1OCCO,z-score,[1],0.145
same,z-score,[2],0.299
same,z-score,[3],0.274
same,z-score,[4],-1.37
same,z-score,[5],-1.06
same,z-score,[6],0.0701
same,z-score,[7],2.17 (inactive)
same,z-score,[8],-0.701
same,z-score,[9],-0.72
same,z-score,[10],0.267 (inactive)
CCOC(=O)[C@H]1C/C=C/C[C@H](C(=O)OCC)C(=O)O[C@H]2[C@@H](OC)O[C@H](CO)[C@@H](OC(=O)Nc3ccc4c(c3)OCO4)[C@@H]2OC1=O,z-score,[1],-2.58
same,z-score,[2],-0.256
same,z-score,[3],-5
same,z-score,[4],-3.35
same,z-score,[5],-4.14
same,z-score,[6],-3.1
same,z-score,[7],1.56 (inactive)
same,z-score,[8],-0.975
same,z-score,[9],-1.75
same,z-score,[10],-5 (inactive)
